From PubChem
Most compounds without a hit are left out; they make up all but 3.3% or so of the library.
esBAF inh: inhibitors of esBAF chromatin remodeling in mouse ES cells. actives 2% (n = 350,000). Bmi1-luciferase knock-in reporter, 24 h; 100% = twice the neutral-well signal. reporter increase, % at 12.5 µM; in the data active = activation above about 40%;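 note: a rise in the Bmi1 reporter signal indicates esBAF inhibition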
Jurkat NFkB inh: lowers PMA/ionomycin-induced NF-kB signal in Jurkat cells | actives 0.53% (n = 330,000) | AID 435003 | PMA/ionomycin-induced NF-kB luciferase reporter, luminescence | inhibition, % at 4 µM; in the data active = inhibition above about 50%
697 NFkB inh: inhibitors of the PMA/ionomycin-induced NF-kB reporter in 697 B cells; 697 B-cell NF-kB luciferase reporter, 16 h; inhibition, % at 4 µM; actives 0.33% (n = 330,000); AID 435022; in the data active = inhibition above about 35%
Gli-Sufu block: Gli-Sufu pathway antagonism; Sufu-KO-LIGHT fibroblasts, Gli luciferase reporter luminescence; inhibition, % at 5 µM; actives 0.74% (n = 340,000); AID 588413;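 active = inhibition above about 55%, limit read from the data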
SMARCA2 act: activators of SMARCA2 function. MG213 cells, MMTV-luciferase reporter, dexamethasone, overnight. activation, % at 9.1 µM. actives 1% (n = 370,000). AID 652017; in the data active = activation above about 7.8%
Gli antag conf: confirmation of Gli-SUFU pathway antagonists; shares compounds with Gli-Sufu block; Sufu-KO-LIGHT cells, Gli luciferase reporter, luminescence; inhibition, % at 5 µM; actives 40% (n = 2,500); AID 602428;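 active = mean inhibition at 5 µM reaching about 45%, limit read from the data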
SufuKO cytotox: cytotoxicity counter-screen for Gli-SUFU antagonists | shares compounds with Gli-Sufu block | Sufu-KO-LIGHT cells cytotoxicity, ATP luminescence | cytotoxicity, % at 5 µM | actives 32% (n = 2,500) | AID 651994;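 active = mean cytotoxicity at 5 µM above about 25%, limit read from the data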;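 note: cells exposed to compound overnight for roughly 16 to 18 hours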
Wnt3a counter: inhibits Wnt3a reporter, counter-screen for Gli-SUFU antagonists; inhibition, % at 6.25 µM; actives 20% (n = 2,500); shares compounds with Gli-Sufu block; AID 651995; Wnt-LIGHT cells, Wnt3a-driven luciferase reporter, luminescence;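 active = mean inhibition above about 25%, limit read from the data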
Of the large screens only hits and unclear results are named; the others gave an inactive call (follow-up assays come after a bar, where shown).

CO[C@H](CN(C)S(=O)(=O)c1cccc(Cl)c1)[C@H](C)CN([C@H](C)CO)S(=O)(=O)c1cccc(Cl)c1	none (no result: Jurkat NFkB inh, 697 NFkB inh, Gli-Sufu block, SMARCA2 act)
COC(=O)C[C@H]1C[C@@H]2c3cc(N(C)C)ccc3O[C@@H]2[C@@H](CO)O1	none (no result: Jurkat NFkB inh, 697 NFkB inh, Gli-Sufu block, SMARCA2 act)
COC(=O)c1sccc1NC(=O)Nc1ccc(C)cc1C	none
CN(CCCN1CCOCC1)C(=O)c1cc(COc2ccc(F)cc2F)on1	none
CC(C)[C@H](NC(N)=O)C(=O)Nc1ccc(F)c(Cl)c1	none (no result: esBAF inh) | Gli antag conf inactive | SufuKO cytotox inactive | Wnt3a counter inactive
CC(C)(C)OC(=O)N1CCC(c2cc(-c3cccs3)n[nH]2)CC1	Gli-Sufu block 57 | Gli antag conf inactive | SufuKO cytotox inactive | Wnt3a counter inactive
CCOc1ccc(NC(=O)c2cc3ccccc3cc2O)cc1	none
CC(C)C#Cc1cnc2c(c1)C(=O)N([C@H](C)CO)C[C@H](C)[C@H](CN(C)Cc1cncnc1)O2	none (no result: Jurkat NFkB inh, 697 NFkB inh, Gli-Sufu block, SMARCA2 act)
Cc1cc(Nc2ccc([N+](=O)[O-])cc2)c2ccccc2n1	Gli-Sufu block 55.7 | Gli antag conf inactive | SufuKO cytotox inactive | Wnt3a counter inactive
COc1ccc(-n2ncc3c(N(C)C4CCCCC4)ncnc32)cc1	Gli-Sufu block 60 | Gli antag conf 80 | SufuKO cytotox 77 | Wnt3a counter 99
CC(=O)N(C)c1cccc(-c2ccc3nnc(C)n3n2)c1	Gli-Sufu block 56.5 | Gli antag conf inactive | SufuKO cytotox inactive | Wnt3a counter inactive
COc1ccc(N=Cc2ccccc2O)cc1	none (no result: Jurkat NFkB inh, 697 NFkB inh)
CCc1ccc(/C=C/c2c[nH]c3ccccc23)[n+](CC)c1	Gli-Sufu block 78 (no result: esBAF inh) | Gli antag conf 83 | SufuKO cytotox 32 | Wnt3a counter 46
COc1ccc(C(=O)N/N=C(\c2ccccc2)c2ccccn2)cc1	Gli-Sufu block 74 (no result: esBAF inh, Jurkat NFkB inh, 697 NFkB inh) | Gli antag conf 51 | SufuKO cytotox inactive | Wnt3a counter 38
Cc1c(Cl)cccc1Nc1ncccc1C(=O)OCC(O)CO (stereo not given)	none (no result: esBAF inh, Gli-Sufu block, SMARCA2 act)
O=C(/C=C/c1ccccc1Cl)Nc1cccc(S(=O)(=O)NC2=NCCCCC2)c1	none (no result: esBAF inh) | Gli antag conf inactive | SufuKO cytotox inactive | Wnt3a counter inactive
Cc1cccc(S(=O)(=O)N[C@H]2CC[C@@H](CCn3cc(-c4ccccn4)nn3)O[C@@H]2CO)c1	none (no result: Jurkat NFkB inh, 697 NFkB inh, Gli-Sufu block, SMARCA2 act)
Cc1cc(C)nc(/N=C(\N)Nc2ccccc2-c2ccccc2)n1	Gli-Sufu block 60 (no result: esBAF inh) | Gli antag conf inactive | SufuKO cytotox inactive | Wnt3a counter inactive
COc1ccc(CN(C)C[C@H]2Oc3ccc(NS(=O)(=O)c4cccs4)cc3C(=O)N([C@H](C)CO)C[C@@H]2C)cc1	none (no result: Jurkat NFkB inh, 697 NFkB inh, Gli-Sufu block, SMARCA2 act)
CC1CCN(Cc2c(C(=O)N3CCc4ccccc4C3)nc3ccc(Cl)cn23)CC1	none (no result: esBAF inh) | Gli antag conf inactive | SufuKO cytotox 33 | Wnt3a counter inactive
C[C@H]1CN([C@@H](C)CO)C(=O)c2cc(-c3ccccc3)cnc2O[C@@H]1CN(C)C(=O)Cc1ccccc1	none (no result: Jurkat NFkB inh, 697 NFkB inh, Gli-Sufu block, SMARCA2 act)
CCOC(=O)c1cc(NC(=O)COc2ccc([N+](=O)[O-])cc2)cc(C(=O)OCC)c1	Gli-Sufu block 62.6 (no result: esBAF inh) | Gli antag conf inactive | SufuKO cytotox inactive | Wnt3a counter inactive
COc1ccc(-c2c(NC(C)=O)n(C)c3ccccc3c2=O)cc1	Gli-Sufu block 100 | Gli antag conf inactive | SufuKO cytotox inactive | Wnt3a counter inactive
O=C(NC(=S)Nc1ccccc1Cl)c1cnn2c(C(F)(F)F)cc(C(F)(F)F)nc12	Gli-Sufu block 56 (no result: esBAF inh) | Gli antag conf inactive | SufuKO cytotox inactive | Wnt3a counter inactive
O=[N+]([O-])c1cc2cccnc2c2ncccc12	none (no result: esBAF inh)
Cc1cc(C)c(NC(=O)CNC(=O)COC(=O)C2=COCCO2)c(C)c1	none (no result: esBAF inh) | Gli antag conf inactive | SufuKO cytotox inactive | Wnt3a counter inactive
COc1ccc(-n2ncc3c2CC(C)(C)CC3NC(=O)CN2CCOC2=O)cc1 (stereo not given)	Gli-Sufu block 61 | Gli antag conf inactive | SufuKO cytotox inactive | Wnt3a counter inactive
Cn1ncc2c(NCc3ccccc3)ncnc21	none
